# Assay outcomes from PubChem BioAssay.
# Only some compounds are listed: those with a hit (about 1.8% of all), similar ones and a draw of the others.
# A3A deaminase: blocks human APOBEC3A ssDNA deamination; recombinant A3A, FAM/TAMRA ssDNA deamination fluorescence; inhibition, % at 20 µM; actives 0.41% (n = 330,000); AID 493011;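 active = at least 40% inhibition at 20 µM here, with at most 30% in a related deaminase screen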;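 also: plate controls were A3A with DMSO for no effect and wells lacking A3A enzyme for full effect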
# Target sequence (P31941 whole entry, looked up): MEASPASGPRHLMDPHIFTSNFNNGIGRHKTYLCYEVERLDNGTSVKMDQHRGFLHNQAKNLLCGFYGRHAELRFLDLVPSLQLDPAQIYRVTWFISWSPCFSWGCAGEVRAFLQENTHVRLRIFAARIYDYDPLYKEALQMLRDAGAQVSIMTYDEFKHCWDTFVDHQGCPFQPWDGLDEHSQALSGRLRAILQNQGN
# beta cell repl: MIN6 beta-cell proliferation induction. MIN6 cells proliferation, ATPlite luminescence, 48 h; cells starved in 0.2% serum; 100% = growth in 10% serum. proliferation, % at 10 µM. actives 0.29% (n = 330,000);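 active = compounds whose signal lies at least 3.5 SD above the mean of all wells on their plate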;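 also: 0% = DMSO-treated cells in low-serum medium and 100% = 10% serum control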
# CendR NRP1 mod: NRP-1/CendR interaction modulation; O14786; FAM-RPARPAR peptide binding to NRP-1, fluorescence polarization; inhibition, % at 25 µM; actives 0.85% (n = 360,000);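 active = inhibition or corrected inhibition above about 18%, plus a signal ratio from 0.5 to 1.5, limit read from the data, passing the limit was not always enough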
# A3G deaminase: blocks human APOBEC3G single-stranded DNA deamination; recombinant A3G, ssDNA deamination FAM/TAMRA fluorescence; inhibition, % at 20 µM; actives 0.28% (n = 330,000); AID 493012;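 active = inhibition of at least 40% at 20 µM, with no more than 30% in the related APOBEC3A deaminase screen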;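 also: plate controls were DMSO wells with A3G for no effect and wells lacking A3G enzyme for full effect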
# VLA-4 inh: inhibition in a human VLA-4 binding assay. P13612. VLA-4 expressing cells, ligand binding flow cytometry. inhibition, % (about 7 µM as worked out from the volumes in the protocol). actives 0.2% (n = 330,000); in the data active = inhibition above about 50%
# * marks the source's active call; other numbers are inactive results; / = no result given.
SMILES,A3A deaminase,beta cell repl,CendR NRP1 mod,A3G deaminase,VLA-4 inh
COc1ccc(/C=C2\SC(=O)N(CCNC(=O)Cn3[nH]c(=O)c4ccccc4c3=O)C2=O)cc1,4,-1,29*,-1,7
Cc1nn(-c2ccccc2)c(N)c1Sc1ccc([N+](=O)[O-])cc1,2,-2,44*,-4,-5
O=C1C(Nc2ccc(O)cc2)=C/C(=N/S(=O)(=O)c2cccs2)c2ccccc21,/,/,20,/,/
CCCCCCc1nc2ccccc2c(=O)n1N,-1,0,0,-5,-11
Oc1ccc(Cl)cc1CNCc1ccc(C(F)(F)F)cc1,2,4,9,-4,37
Cn1c(=O)oc2cc(S(=O)(=O)Nc3ccccc3O)ccc21,0,-3,35*,1,-3
CC(CCc1ccccc1)NC(=O)COC(=O)C1CCC(C(C)(C)C)CC1 (centres undefined),-3,-4,32*,-12,37
COc1ccc(N2C(=NC(=O)c3ccc(Br)cc3)SC3CS(=O)(=O)CC32)cc1 (centres undefined),-2,-3,2,-7,-5
Cc1cnc(C(=O)OCC(=O)Nc2sc3c(c2C#N)CCC3)cn1,4,-1,38*,-5,5
Cc1cc2c(=O)[nH]cnc2s1,1,-2,43*,-3,2
O=C(O)c1ccc2c(c1)[C@@H]1C=CC[C@@H]1[C@H](c1ccccn1)N2,97,-2,32*,91,-7
CCC(=O)Oc1c(C(=O)CC)cc2c(C)cc(=O)oc2c1C,-1,0,-9,-3,17
CCOc1ccc(NC(=O)CN(C)C(=O)CCN2C(=O)C3CC=CCC3C2=O)cc1OCC (centres undefined),-8,1,-4,-9,15
O=C(CCl)Nc1ccc(N2CCCCCC2)cc1,-4,-5,43*,-2,4
COc1ccc(CCNC(=O)c2cc(-c3ccccn3)nc3ccccc23)cc1,0,-1,-1,-3,22
C#CCN(C[C@H]1[C@H](OC(=O)NCc2ccc(OC)c(OC)c2)[C@H](OC(=O)NCc2ccc(OC)c(OC)c2)C[C@@H](C(=O)OC)[C@H]1C(=O)OC)S(=O)(=O)c1ccc(C)cc1,/,/,-10,/,/
COc1ccc(N2CCN(C(=O)c3ccc(Br)cc3)CC2)c([N+](=O)[O-])c1,-2,-2,16*,-5,6
O=C(Nc1cc(-c2ccccc2)[nH]n1)c1ccccc1,2,-3,25*,2,14
CN1OC[C@@H]2CN(Cc3ccccc3)[C@H](c3cccc(Oc4ccccc4)c3)C[C@@H]21,/,/,25*,/,/
CN(Cc1ccccc1)c1nc2c(c(=O)[nH]c(=O)n2C)n1C,3,-1,4,-1,5
Cc1cc(C)n(-c2nc(C)nc(NCc3ccccc3)n2)n1,2,-2,0,-3,15
CCN(C[C@H]1N[C@@](Cc2ccccc2)(C(=O)OC)[C@H]2C(=O)N(Cc3ccccc3)C(=O)[C@@H]12)C(=O)Nc1ccc(Cl)cc1,0,-5,0,1,22
COc1ccc(OC(C)C(=O)NC(C)c2ccccc2)cc1 (centres undefined),-2,0,5,-12,3
O=C(O)c1ccc(NC2=C/C(=N/S(=O)(=O)c3ccccc3)c3ccccc3C2=O)cc1,0,-5,37*,-8,/
CN1N=C(/C=C/c2ccccc2)CCC1=O,-4,-1,9,-6,-2
SMILES,A3A deaminase,beta cell repl,CendR NRP1 mod,A3G deaminase,VLA-4 inh
Cn1cnc([N+](=O)[O-])c1NC(C)(C)C,-4,-3,29*,-5,9
CN1C(=O)CC2(C)C1=CCc1scnc12 (centres undefined),/,/,19*,/,/
Cc1[nH]c2c(Cl)cccc2c(=O)c1CN1CCCC1,3,-2,20*,-1,3
O=c1[nH]c(=O)n(Cc2ccccc2)c2nc(-c3ccc(Oc4ccc(F)cc4)c([N+](=O)[O-])c3)n(CCO)c12,0,0,26*,-1,-24
COC(=O)c1ccccc1C(=O)N(Cc1cccnc1)CC1CCCN(C2CCCCC2)C1 (centres undefined),1,-4,-3,5,-105
CCOC(=O)c1[nH]c2ccc(Br)cc2c1NC(=O)CCN1CCCC(C)(C)C1,44,-5,29*,30,10
Cn1c(=O)cc2c3c(c(N4CCCCC4)ccc31)C(=O)c1ccccc1-2,2,-2,58*,3,-11
O=C(NCCN1CCOCC1)C12CC3CC(C1)CC(c1ccccc1)(C3)C2,-3,-3,44*,-6,9
O=C(CCC(=O)c1cccs1)NNC(=O)c1ccccc1Cl,-1,-2,27*,-6,16
COc1ccc(NC(=O)Cn2nnc(C(N)=O)c2N)c(OC)c1,0,0,33*,0,-6
